This is a sample that favours compounds with a hit; in the whole collection about 1.6% have one here.
Myeloid diff MLP – induction of myeloid progenitor differentiation, primary screen, cell-based, flow cytometry, MLPCN library. ER-HoxA9 myeloid progenitors, lysozyme-GFP differentiation. calls only at 10 µM. 360,000 tested, 1% active;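 active means normalized GFP-positive differentiation at or above the plate's own cutoff, the solvent-only control mean plus 3 SD; inconclusive means no clear call, values can overlap the other calls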;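 further: cells exposed to compound for four days before flow analysis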
Vif imaging – HIV Vif self-association inhibitors, primary screen, imaging, HEK293T, single point. HEK293T cells, Vif self-association by quenched fluorescence, 24 h. 340,000 tested, 0.35% active. inhibition, % at 7.49 µM; in the data active means inhibition above about 50%, passing the limit was not always enough; inconclusive means no clear call, values can overlap the other calls; inactive means below about 31%
ABCB6 inh 2 – ABCB6 transporter inhibitors, primary screen, K562-ABCB6 cells, flow cytometry, MLPCN library; ATP-binding cassette sub-family B member 6 (Homo sapiens), Q9NP58; K562-ABCB6 porphyrin accumulation, 1 h; active compounds read low; fluorescence ratio to DMSO, % at 10 µM; 360,000 tested, 0.19% active; AID 602162, 2011;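 active means fluorescence ratio to DMSO below 75%, the collection mean minus 3 SD; inconclusive means too few cells collected in the well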;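 further: signal is porphyrin accumulated inside mitochondria; 100% equals median channel fluorescence of DMSO control wells; lower ratio means ABCB6 inhibition with less porphyrin fluorescence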
Target sequence (Q9NP58 whole entry, looked up): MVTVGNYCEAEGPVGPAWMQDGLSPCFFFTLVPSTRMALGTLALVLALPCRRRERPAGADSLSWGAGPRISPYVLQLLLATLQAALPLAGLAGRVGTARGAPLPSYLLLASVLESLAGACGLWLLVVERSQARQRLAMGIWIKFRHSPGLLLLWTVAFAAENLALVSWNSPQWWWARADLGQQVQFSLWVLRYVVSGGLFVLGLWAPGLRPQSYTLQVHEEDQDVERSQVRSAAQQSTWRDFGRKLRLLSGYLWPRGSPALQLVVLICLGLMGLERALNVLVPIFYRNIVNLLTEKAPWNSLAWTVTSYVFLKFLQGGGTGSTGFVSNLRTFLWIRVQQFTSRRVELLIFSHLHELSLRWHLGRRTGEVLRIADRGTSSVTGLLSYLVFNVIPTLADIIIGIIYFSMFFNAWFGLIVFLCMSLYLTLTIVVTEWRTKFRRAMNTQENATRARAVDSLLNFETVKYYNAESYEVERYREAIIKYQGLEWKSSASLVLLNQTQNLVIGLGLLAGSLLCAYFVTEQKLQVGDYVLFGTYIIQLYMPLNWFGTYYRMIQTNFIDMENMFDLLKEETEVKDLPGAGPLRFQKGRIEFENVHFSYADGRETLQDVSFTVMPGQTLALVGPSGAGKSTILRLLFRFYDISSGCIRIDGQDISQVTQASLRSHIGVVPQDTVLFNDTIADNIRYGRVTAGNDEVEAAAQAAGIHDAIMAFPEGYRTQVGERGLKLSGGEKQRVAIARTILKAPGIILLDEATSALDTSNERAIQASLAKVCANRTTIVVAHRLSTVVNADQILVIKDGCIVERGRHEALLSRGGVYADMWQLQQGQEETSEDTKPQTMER
N-glyco inh – increase of ERlucT glycosylation luciferase signal, primary screen, N-linked glycosylation inhibitor project, D54 ERlucT cells, luminescence, set 2 | D54 ERlucT glycosylation luciferase reporter, 24 h; percent of 100 nM tunicamycin response | reporter increase, % at 12.5 µM | 360,000 tested, 0.23% active | AID 588692, 2011;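 active means mean luciferase reporter signal, scaled so untreated is 0 and the glycosylation-blocking control 100, at or above a set limit in every replicate; inconclusive means mean reaches the limit but not every replicate does; inactive means mean below the limit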;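 further: luciferase carries N-glycosylation sites so blocking glycosylation raises the light; 0% = median of neutral control wells and 100% = median of 100 nM tunicamycin wells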
RAD54 inh – inhibitors of human RAD54 branch migration, primary screen, biochemical, fluorescence, single point | 360,000 tested, 0.14% active | inhibition, % at 10.4 µM | RAD54 Holliday junction branch migration, FAM/BHQ fluorescence | AID 602329, 2012;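 active means mean normalized replicate activity at least 40 and at least half of replicates scoring 40 or more; inconclusive means only one of the two criteria met; inactive means mean below 40 and under half of replicates reaching 40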;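 further: 0% = median of neutral control wells and 100% = median of positive control wells; inhibitors cause a drop in the FAM fluorescence signal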
ABCB6 inh CP1 – ABCB6 transporter inhibitors, confirmation, K562-ABCB6 cells, flow cytometry, cherry pick 1. shares compounds with ABCB6 inh 2. K562-ABCB6 porphyrin accumulation, 1 h; active compounds read low. ratio response (% of DMSO), % at 10 µM. 700 tested, under 10 active;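 active means repeat-averaged ratio response below 75% of DMSO, the collection mean minus 3 SD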;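 further: median porphyrin fluorescence at 575 nm with 488 nm excitation from mitochondria; lower ratio means less porphyrin signal so ABCB6 inhibition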
K562 vector FC – empty-vector K562 compound effect – cell-based, flow cytometry, cherry pick set 2, counter-screen for ABCB6 inhibitor project, dose response. shares compounds with ABCB6 inh 2. K562 empty-vector cells, flow cytometry fluorescence, 1 h. percent response (fluorescence), % at 100 µM. 25 tested, under 10 active;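 active means compounds whose half-maximal effective concentration is below 100 µM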
An asterisk follows results filed as active; i = inactive; ? = inconclusive; . = no result shown.

SMILES | Myeloid diff MLP | Vif imaging | ABCB6 inh 2 | N-glyco inh | RAD54 inh | ABCB6 inh CP1 | others
COc1ccc(OC)c(/C=C2\NC(=O)NC2=O)c1 | i | -13.0 | 86.0 | -5.7 | . | .
COc1cccc(CN(CC(=O)NCC2CCCO2)C(=O)CCC(=O)Nc2cc(C)on2)c1 (stereo unspecified) | i | 13.0 | 73.0* | -0.4 | -4.4 | 102.0
O=C(N[C@H]1CC[C@@H](CCNS(=O)(=O)c2ccccc2)O[C@@H]1CO)c1cccnc1 | . | . | . | . | 7.9 | .
CCOCCCNC(=O)C(c1ccc(Cl)cc1)N(Cc1ccc2c(c1)OCO2)C(=O)CNC(C)=O (stereo unspecified) | i | -1.6 | 96.0 | 0.8 | . | .
CN1c2ccc(-c3ccccc3)cc2[C@H]2[C@H](CCN2C(=O)c2ccncc2)[C@H]1CO | . | . | . | . | 1.1 | .
Cc1ccccc1N1C(=O)[C@@H]2Cc3ccccc3CN2C1=O | i | 25.0 | 68.0* | -0.4 | 1.9 | 98.0
CC(C)CCC(CCN1CCCC1)c1ccc2c(c1)OCO2 (stereo unspecified) | i | -21.2 | 100.0 | -4.4 | 4.3 | .
CC(=O)Nc1ccc2c(c1)C(=O)c1ccccc1C2=O | i | -15.1 | 101.0 | 2.6 | 0.7 | .
COc1cccc(NC(=O)N(Cc2ccco2)C(C)c2cccs2)c1 (stereo unspecified) | i | -4.1 | 73.0* | -0.8 | -6.8 | 106.0
CCCC#Cc1cnc2c(c1)C(=O)N([C@@H](C)CO)C[C@@H](C)[C@@H](CN(C)C(=O)c1ccc3c(c1)OCO3)O2 | . | . | . | . | 2.4 | .
CC(=O)Nc1ccc(-c2ccnc3c2CC(C(=O)Nc2cccc(OC(F)(F)F)c2)O3)cc1 (stereo unspecified) | i | -5.0 | 74.0* | -4.6 | 4.7 | 102.0
C/C=C/c1cnc2c(c1)C(=O)N([C@H](C)CO)C[C@@H](C)[C@@H](CN(C)Cc1ccc(F)cc1)O2 | . | . | . | . | 1.9 | .
CCOC(=O)Cn1c2c(c(=N)c3c1CCC3)CCC2 | i | 14.6 | 88.0 | 2.5 | -5.8 | .
CCOCCn1c(N2CCN(c3ccc(OC)cc3)CC2)nc2c1c(=O)[nH]c(=O)n2C | i | -12.9 | 72.0* | 0.6 | 6.2 | 99.0
C[C@@H]1CCCCO[C@@H](CN(C)Cc2ccccc2)[C@@H](C)CN([C@@H](C)CO)C(=O)c2cc(NS(=O)(=O)c3ccc(Cl)cc3)ccc2O1 | . | . | . | . | 2.1 | .
CCCc1nnc(NC(=O)c2nc(S(=O)(=O)Cc3ccc(C)cc3)ncc2Cl)s1 | i | -15.3 | 91.0 | 14.3 | 2.3 | . | K562 vector FC=260.7
COc1ccc(S(=O)(=O)N[C@H]2C=C[C@@H](CC(=O)NCCc3ccncc3)O[C@H]2CO)cc1 | . | . | . | . | -5.0 | .
COc1cc(C)ccc1S(=O)(=O)NC(=O)C1(C)CCN1C(=O)Cc1ccc(C(C)(C)C)cc1 (stereo unspecified) | i | 12.4 | 99.0 | 2.2 | 11.8 | 100.0
Cc1ccc(NC(=O)c2nc(S(=O)(=O)Cc3ccccc3C)ncc2Cl)cc1C | ? | -7.2 | 48.0* | 0.3 | -3.1 | . | K562 vector FC=254.3
CCOc1ccccc1NC(=O)c1nc(S(=O)(=O)Cc2ccccc2)ncc1Cl | ? | 15.6 | 44.0* | -19.3 | 1.8 | . | K562 vector FC=275.6
CCc1ccc(NC(=O)c2nc(S(=O)(=O)Cc3ccccc3)ncc2Cl)cc1 | ? | -11.4 | 66.0* | -10.5 | 9.5 | . | K562 vector FC=258.6
C[C@@H]1CCCCO[C@@H](CN(C)C(=O)Nc2cccc3ccccc23)[C@H](C)CN([C@H](C)CO)C(=O)c2cc(NC(=O)Nc3ccc4c(c3)OCO4)ccc2O1 | . | . | . | . | -3.5 | .
CN1CCN(C(=O)CCc2nnc3ccc(N4CCC5(CC4)OCCO5)nn23)CC1 | i | -1.2 | 97.0 | 0.2 | 2.5 | 100.0
C[C@@H]1CCCCO[C@H](CN(C)C(=O)c2ccccc2)[C@@H](C)CN([C@H](C)CO)C(=O)c2cc(NC(=O)CCCN(C)C)ccc2O1 | . | . | . | . | -2.8 | .
Cc1ccc(-c2noc(CN(C(=O)CCCN3C(=O)c4ccccc4C3=O)C(C)C)n2)cc1 | i | -14.3 | 85.0 | -3.0 | 4.8 | .
SMILES | Myeloid diff MLP | Vif imaging | ABCB6 inh 2 | N-glyco inh | RAD54 inh | ABCB6 inh CP1 | others
CCOC(=O)C1CCN(C(=O)CCc2nnc3ccc(N4CCN(C)CC4)nn23)CC1 | i | 2.7 | 98.0 | 1.0 | -2.9 | 101.0
CC1(C(=O)NS(=O)(=O)c2ccc(C#N)cc2)CCN1C(=O)Cc1ccc(-c2ccccc2)cc1 (stereo unspecified) | i | 7.4 | 95.0 | 0.9 | -2.4 | 98.0
O=C(O)c1cccc(NC(=O)C2C3C=CC(C3)C2C(=O)O)c1 (stereo unspecified) | i | 13.9 | 97.0 | 0.2 | 6.3 | .
CC(C)c1nnc(NC(=O)c2nc(S(=O)(=O)Cc3ccccc3)ncc2Cl)s1 | ? | -19.4 | 81.0 | -0.6 | 8.0 | . | K562 vector FC=198.7
CCOC(=O)c1ccc(NC(=O)c2nc(S(=O)(=O)Cc3ccccc3)ncc2Cl)cc1 | i | -3.4 | 46.0* | -14.5 | -0.9 | . | K562 vector FC=230.8
O=C(CCc1nnc2ccc(N3CCC4(CC3)OCCO4)nn12)N1CCCCC1 | i | -6.8 | 97.0 | 0.8 | 2.5 | 96.0
Cc1ccc(-c2csc3ncnc(N4CCN(S(=O)(=O)c5cccs5)CC4)c23)cc1 | i | -15.9 | 74.0* | -8.5 | 0.7 | 97.0
NC(=O)c1ccc(=O)n(C2OC(CO)C(O)C2O)c1 (stereo unspecified) | i | -4.7 | 98.0 | 0.8 | -5.1 | .
Cc1ccc(C(=O)Nc2cc(C)nn2CCC#N)cc1 | i | -4.6 | 74.0* | 0.4 | -1.7 | 97.0
CN1CCN(S(=O)(=O)c2cc([N+](=O)[O-])ccc2N/N=C/c2ccc(Cl)cc2)CC1 | i | -17.8 | 103.0 | 2.1 | 8.2 | .
CC(C)CN1Cc2ccccc2Oc2cc(Br)ccc2S1(=O)=O | i | -11.6 | 102.0 | -2.4 | -7.1 | .
CCC(=O)Nc1ccc2c(c1)OC[C@@H](C)N(Cc1cccnc1)C[C@H](C)[C@@H](OC)CN(C)C2=O | . | . | . | . | -10.9 | .
O=C(CN1c2cccc3cccc(c23)S1(=O)=O)NCc1ccccc1Cl | i | -4.0 | 74.0* | -2.2 | 5.8 | 103.0
CC(=O)Nc1cccc(-c2ccnc3c2CC(C(=O)Nc2cccnc2)O3)c1 (stereo unspecified) | i | 5.5 | 108.0 | 1.1 | 9.5 | 99.0
Cc1nnc2ccc(-c3ccc(NS(=O)(=O)c4ccccc4)cc3)nn12 | i | 2.2 | 92.0 | 8.2 | -4.1 | .

Screening data as filed in PubChem.
